Data: PubChem BioAssay (EPA / NIEHS)
Active and inactive are the calls of the source. Rule for the calls: active = hit-call score of the fitted dose curve at least 0.9, where 1 is the maximum; inactive = score below 0.9.

What was measured:
Conditions in all cases: mRNA level, 48 h; actives raise or lower the signal
[1] = read-out: growth arrest and DNA damage 45 (GADD45G), GADD45G (gene 10912); test: LTEA_HepaRG_GADD45G: Life Technologies and Expression Analysis (LTEA) Assay for growth arrest and DNA damage 45 (GADD45G) using HepaRG (AID 2283499)
Summary of the method: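 Gain or loss of GADD45G mRNA, quantified by TaqMan qRT-PCR against three housekeeping genes, is fitted in both directions relative to 0.5% DMSO. Human HepaRG cultures receive test chemical for 48 h at up to 100 uM.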

[2] = read-out: Glutamate-cysteine ligase regulatory (GCLM), GCLM (gene 2730); test: LTEA_HepaRG_GCLM: Life Technologies and Expression Analysis (LTEA) Assay for Glutamate-cysteine ligase regulatory (GCLM) using HepaRG (AID 2283500)
Summary of the method: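 Differentiated human HepaRG cells exposed 48 h in serum-free induction medium to 8-point half-log concentrations (top 100 uM, 0.5% DMSO), in duplicate. GCLM mRNA quantified by qRT-PCR, normalized to ACTB, GAPDH, POLR2A; bidirectional fitting versus DMSO.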

[3] = read-out: Glutathione S-transferase M3 (GSTM3), GSTM3 (gene 2947); test: LTEA_HepaRG_GSTM3: Life Technologies and Expression Analysis (LTEA) Assay for Glutathione S-transferase M3 (GSTM3) using HepaRG (AID 2283501)
Summary of the method: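 HepaRG, plated 48 h, then serum-free induction medium; test chemical 48 h, duplicate; 100 uM top, half-log x8, 0.5% DMSO. Read-out: GSTM3 mRNA (TaqMan qRT-PCR, Fluidigm array). Bidirectional fit vs DMSO.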

[4] = read-out: Heat shock 70 kDa protein 1 (HSPA1A), gene 3303; test: LTEA_HepaRG_HSPA1A: Life Technologies and Expression Analysis (LTEA) Assay for Heat shock 70 kDa protein 1 (HSPA1A) using HepaRG (AID 2283502)
Summary of the method: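 Differentiated human HepaRG cells in serum-free induction medium were exposed in duplicate for 48 h to eight concentrations (top 100 uM, half-log steps, 0.5% DMSO). HSPA1A mRNA was quantified by qRT-PCR, normalized to ACTB, GAPDH and POLR2A, and fitted bidirectionally against DMSO.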

[5] = read-out: 3-Hydroxy-3-Methylglutaryl-CoA Synthase 2 (HMGCS2), HMGCS2 (gene 3158); test: LTEA_HepaRG_HMGCS2: Life Technologies and Expression Analysis (LTEA) Assay for 3-Hydroxy-3-Methylglutaryl-CoA Synthase 2 (HMGCS2) using HepaRG (AID 2283504)
Summary of the method: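 HepaRG, plated 48 h then switched to serum-free induction media; cmpd 8-pt, max 100 uM, 1/2-log, 0.5% DMSO, n=2, 48 h. HMGCS2 mRNA by Fluidigm TaqMan qRT-PCR, ACTB/GAPDH/POLR2A norm; bidirectional fit vs DMSO.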

HGF (gene 3082) = test: LTEA_HepaRG_HGF: Life Technologies and Expression Analysis (LTEA) Assay for Hepatocyte Growth Facto (HGF) using HepaRG (AID 2283505)
Summary of the method: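 Read-out is HGF transcript level by qRT-PCR, normalized to three housekeeping genes, fitted bidirectionally against 0.5% DMSO vehicle. Human HepaRG cells received test chemicals for 48 h at up to 100 uM.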

[6] = read-out: Insulin Like Growth Factor 1 (IGF1), IGF1 (gene 3479); test: LTEA_HepaRG_IGF1: Life Technologies and Expression Analysis (LTEA) Assay for Insulin Like Growth Factor 1 (IGF1) using HepaRG (AID 2283506)
Summary of the method: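 Differentiated human HepaRG cells were dosed for 48 h in serum-free induction medium with 0.5% DMSO, eight half-log concentrations up to 100 uM, in duplicate. IGF1 mRNA was quantified by qRT-PCR normalized to ACTB, GAPDH, POLR2A; bidirectional fitting versus DMSO.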

[7] = read-out: Insulin-like growth factor-binding protein 1 (IGFBP1), IGFBP1 (gene 3484); test: LTEA_HepaRG_IGFBP1: Life Technologies and Expression Analysis (LTEA) Assay for Insulin-like growth factor-binding protein 1 (IGFBP1) using HepaRG (AID 2283508)
Summary of the method: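 Thawed HepaRG cells are plated for 48 h, switched to serum-free induction medium, then dosed in duplicate for another 48 h (100 uM top, half-log steps). Lysates in RLT go to qRT-PCR, and gain or loss of signal is fitted relative to vehicle.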

[8] = read-out: Interleukin 6 (IL6), IL6 (gene 3569); test: LTEA_HepaRG_IL6: Life Technologies and Expression Analysis (LTEA) Assay for Interleukin 6 (IL6) using HepaRG (AID 2283509)
Summary of the method: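 HepaRG cells exposed in duplicate for 48 h to eight half-log concentrations, top 100 uM, in 0.5% DMSO serum-free induction medium. mRNA measured by qRT-PCR, normalized to ACTB, GAPDH and POLR2A. Bidirectional fit versus DMSO.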

[9] = read-out: Interleukin 6 Receptor (IL6R), IL6R (gene 3570); test: LTEA_HepaRG_IL6R: Life Technologies and Expression Analysis (LTEA) Assay for Interleukin 6 Receptor (IL6R) using HepaRG (AID 2283510);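 for AC50: TaqMan qRT-PCR signal normalized to ACTB GAPDH and POLR2A housekeeping genes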
Summary of the method: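 Differentiated human HepaRG cells, plated 48 h then switched to serum-free induction medium, were dosed in duplicate for 48 h at eight half-log concentrations up to 100 uM in 0.5% DMSO. IL6R mRNA quantified by qRT-PCR, normalized to ACTB/GAPDH/POLR2A; bidirectional fit versus DMSO.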

[10] = read-out: Potassium channel subfamily K member 1 (KCNK1), KCNK1 (gene 3775); test: LTEA_HepaRG_KCNK1: Life Technologies and Expression Analysis (LTEA) Assay for Potassium channel subfamily K member 1 (KCNK1) using HepaRG (AID 2283511)
Summary of the method: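 Differentiated HepaRG cells, 48 h exposure in serum-free induction medium with 0.5% DMSO; 8 concentrations, half-log from 100 uM, duplicate. KCNK1 mRNA by qRT-PCR, normalized to ACTB, GAPDH, POLR2A; bidirectional fit vs DMSO.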

[11] = read-out: Keratin 19 (KRT19), KRT19 (gene 3880); test: LTEA_HepaRG_KRT19: Life Technologies and Expression Analysis (LTEA) Assay for Keratin 19 (KRT19) using HepaRG (AID 2283512)
Summary of the method: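 KRT19 transcript levels, measured by Fluidigm qRT-PCR against three housekeeping genes, are fitted for gain or loss of signal relative to DMSO. Human HepaRG cells receive test chemicals (top 100 uM, half-log steps, 0.5% DMSO) for 48 hours.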

[12] = read-out: JUN Transcription Factor, JUN (gene 3725); test: LTEA_HepaRG_JUN: Life Technologies and Expression Analysis (LTEA) Assay for JUN Transcription Factor using HepaRG (AID 2283513)
Summary of the method: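 Differentiated HepaRG cells were exposed to chemicals for 48 h in serum-free induction medium, 8 concentrations from 100 uM in half-log steps, 0.5% DMSO vehicle, in duplicate. JUN mRNA was quantified by TaqMan qRT-PCR, normalized to ACTB, GAPDH, POLR2A.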

[13] = read-out: Lipase C (LIPC), LIPC (gene 3990); test: LTEA_HepaRG_LIPC: Life Technologies and Expression Analysis (LTEA) Assay for Lipase C (LIPC) using HepaRG (AID 2283514)
Summary of the method: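 HepaRG cells, 48 h after plating, treated in duplicate for 48 h in serum-free induction medium over 8 half-log concentrations from 100 uM, 0.5% DMSO. LIPC mRNA by TaqMan qRT-PCR normalized to ACTB/GAPDH/POLR2A; bidirectional fit versus DMSO.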

[14] = read-out: Lipoprotein lipase (LPL), LPL (gene 4023); test: LTEA_HepaRG_LPL: Life Technologies and Expression Analysis (LTEA) Assay for Lipoprotein lipase (LPL) using HepaRG (AID 2283515)
Summary of the method: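 Differentiated HepaRG cells, plated 48 h, then exposed 48 h in serum-free induction medium to 8 concentrations (top 100 uM, half-log steps) in 0.5% DMSO, duplicate. LPL mRNA measured by qRT-PCR, normalized to ACTB, GAPDH and POLR2A.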

[15] = read-out: MicroRNA 122 (MIR122), gene 406906; test: LTEA_HepaRG_MIR122: Life Technologies and Expression Analysis (LTEA) Assay for MicroRNA 122 (MIR122) using HepaRG (AID 2283516); note: the transcript read is the microRNA miR-122
Summary of the method: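 Differentiated human HepaRG cells were exposed 48 h in serum-free induction medium to eight half-log concentrations (top 100 uM, 0.5% DMSO). Transcript level was measured by TaqMan qRT-PCR, normalized to ACTB, GAPDH and POLR2A, and fitted bidirectionally versus DMSO.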

[16] = read-out: matrix metalloproteinase-10 (MMP10), MMP10 (gene 4319); test: LTEA_HepaRG_MMP10: Life Technologies and Expression Analysis (LTEA) Assay for matrix metalloproteinase-10 (MMP10) using HepaRG (AID 2283517)
Summary of the method: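 Differentiated HepaRG cells in serum-free induction medium exposed 48 h in duplicate to 8-point half-log series up to 100 uM in 0.5% DMSO. mRNA quantified by qRT-PCR, normalised to ACTB, GAPDH, POLR2A; bidirectional fit versus DMSO.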

[17] = read-out: Intercellular Adhesion Molecule 1 (ICAM1), ICAM1 (gene 3383); test: LTEA_HepaRG_ICAM1: Life Technologies and Expression Analysis (LTEA) Assay for Intercellular Adhesion Molecule 1 (ICAM1) using HepaRG (AID 2283507)
Summary of the method: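 Readout is qRT-PCR mRNA level, normalized to three housekeeping genes and fitted bidirectionally against 0.5% DMSO vehicle. Human HepaRG cultures received compound for 48 h, top concentration 100 uM with half-log dilutions.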

[18] = read-out: Hypoxia-inducible factor 1-alpha (Homo sapiens) (UniProt Q16665); test: LTEA_HepaRG_HIF1A: Life Technologies and Expression Analysis (LTEA) Assay for Hypoxia-inducible factor 1 (HIF1A) Trancription factor using HepaRG (AID 2283503);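 note: HIF1A transcript by TaqMan qRT-PCR normalized to ACTB GAPDH and POLR2A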
Summary of the method: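 HepaRG, 48 h exposure, 8-pt half-log series from 100 uM, 0.5% DMSO vehicle, duplicates. Readout: HIF1A transcript by qRT-PCR (Fluidigm array), housekeeping-normalised. Bidirectional curve fit vs DMSO baseline.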

Hypoxia-inducible factor 1-alpha (Homo sapiens), sequence (Q16665 whole entry, looked up): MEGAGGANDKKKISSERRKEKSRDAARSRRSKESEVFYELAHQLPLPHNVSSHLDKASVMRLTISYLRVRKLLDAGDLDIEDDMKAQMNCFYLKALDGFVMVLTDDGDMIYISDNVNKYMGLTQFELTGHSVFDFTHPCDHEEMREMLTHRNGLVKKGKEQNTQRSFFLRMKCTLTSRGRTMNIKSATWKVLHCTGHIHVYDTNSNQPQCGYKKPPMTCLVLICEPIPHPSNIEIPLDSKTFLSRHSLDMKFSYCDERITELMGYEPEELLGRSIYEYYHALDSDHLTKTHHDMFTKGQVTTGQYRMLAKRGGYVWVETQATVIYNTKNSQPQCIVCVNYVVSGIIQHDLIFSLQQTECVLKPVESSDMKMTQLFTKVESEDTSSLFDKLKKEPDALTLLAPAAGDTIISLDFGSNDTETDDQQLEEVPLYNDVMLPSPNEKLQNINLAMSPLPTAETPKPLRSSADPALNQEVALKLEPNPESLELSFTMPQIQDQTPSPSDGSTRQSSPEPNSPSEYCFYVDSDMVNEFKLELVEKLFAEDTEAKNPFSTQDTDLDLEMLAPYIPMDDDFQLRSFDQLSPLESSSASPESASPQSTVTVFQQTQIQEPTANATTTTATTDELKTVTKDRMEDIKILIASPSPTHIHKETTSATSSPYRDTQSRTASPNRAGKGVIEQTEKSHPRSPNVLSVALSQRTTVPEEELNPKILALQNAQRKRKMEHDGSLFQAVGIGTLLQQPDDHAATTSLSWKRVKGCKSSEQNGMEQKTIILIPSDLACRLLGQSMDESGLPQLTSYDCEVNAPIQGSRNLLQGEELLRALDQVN

CCN(CC)CCNc1ccc(CNC=O)c2sc3ccc(OC)cc3c(=O)c12
AC50 [1]: 50 µM (active) | outcome [2]: inactive | outcome [3]: inactive | AC50 [4]: 9.92 µM (active) | AC50 [5]: 74.3 µM (active) | outcome (HGF (gene 3082)): inactive | AC50 [6]: 85.6 µM (active) | AC50 [7]: 94.1 µM (active) | AC50 [8]: 76.8 µM (active) | AC50 [9]: 22 µM (active) | AC50 [10]: 75.2 µM (active) | AC50 [11]: 12.7 µM (active) | AC50 [12]: 79 µM (active) | outcome [13]: inactive | AC50 [14]: 81.8 µM (active) | AC50 [15]: 27.5 µM (active) | AC50 [16]: 78.5 µM (active)

NC(=O)N(O)[C@@H]1C=C[C@H](Oc2cccc(Oc3ccc(F)cc3)c2)C1
outcome [1]: inactive | AC50 [2]: 50 µM (active) | outcome [3]: inactive | AC50 [4]: 82.6 µM (active) | AC50 [5]: 40.6 µM (active) | outcome (HGF (gene 3082)): inactive | AC50 [6]: 37.9 µM (active) | AC50 [7]: 71.8 µM (active) | AC50 [8]: 38.6 µM (active) | outcome [9]: inactive | AC50 [10]: 35.5 µM (active) | outcome [11]: inactive | AC50 [12]: 76.6 µM (active) | AC50 [13]: 36.4 µM (active) | AC50 [14]: 50 µM (active) | AC50 [15]: 68 µM (active) | AC50 [16]: 64.8 µM (active)

C=C(C)C(=O)OCCC(F)(F)C(F)(F)C(F)(F)C(F)(F)C(F)(F)C(F)(F)F
outcome [1]: inactive | outcome [2]: inactive | outcome [3]: inactive | outcome [4]: inactive | outcome [5]: inactive | outcome (HGF (gene 3082)): inactive | outcome [6]: inactive | outcome [17]: inactive | outcome [7]: inactive | outcome [8]: inactive | outcome [9]: inactive | outcome [10]: inactive | outcome [11]: inactive | outcome [12]: inactive | outcome [13]: inactive | outcome [14]: inactive | outcome [15]: inactive | outcome [16]: inactive

COc1ccc([N+](=O)[O-])cc1N
outcome [1]: inactive | outcome [2]: inactive | outcome [3]: inactive | outcome [4]: inactive | outcome [5]: inactive | outcome (HGF (gene 3082)): inactive | outcome [6]: inactive | outcome [7]: inactive | outcome [8]: inactive | outcome [9]: inactive | outcome [10]: inactive | outcome [11]: inactive | outcome [12]: inactive | outcome [13]: inactive | outcome [14]: inactive | outcome [15]: inactive | outcome [16]: inactive

ClC1=C(Cl)C(Cl)(Cl)C(Cl)=C1Cl
outcome [1]: inactive | outcome [2]: inactive | outcome [3]: inactive | outcome [4]: inactive | outcome [5]: inactive | outcome (HGF (gene 3082)): inactive | outcome [6]: inactive | outcome [7]: inactive | outcome [8]: inactive | outcome [9]: inactive | outcome [10]: inactive | outcome [11]: inactive | outcome [12]: inactive | outcome [13]: inactive | outcome [14]: inactive | outcome [15]: inactive | outcome [16]: inactive

CC(C)(C)c1cc(C(C)(C)C)c(O)c(C(C)(C)C)c1
outcome [1]: inactive | outcome [2]: inactive | outcome [3]: inactive | outcome [4]: inactive | outcome [18]: inactive | AC50 [5]: 21 µM (active) | outcome (HGF (gene 3082)): inactive | outcome [6]: inactive | outcome [7]: inactive | outcome [8]: inactive | outcome [9]: inactive | outcome [10]: inactive | outcome [11]: inactive | outcome [13]: inactive | outcome [14]: inactive | outcome [15]: inactive | outcome [16]: inactive

O=[N+]([O-])c1ccc(O)cc1
outcome [1]: inactive | outcome [2]: inactive | outcome [3]: inactive | outcome [4]: inactive | outcome [5]: inactive | outcome (HGF (gene 3082)): inactive | outcome [6]: inactive | outcome [7]: inactive | outcome [8]: inactive | outcome [9]: inactive | outcome [10]: inactive | outcome [11]: inactive | outcome [12]: inactive | outcome [13]: inactive | outcome [14]: inactive | outcome [15]: inactive | outcome [16]: inactive
